# Source: the supplement of paper PMC4022240
# ± gives the standard deviation.
# Legend:
# Assay in all cases: peptide microarray binding signal (635 nm), min-max normalized on array (fraction of array maximum); higher = stronger binding
# Settings in all cases: peptide region: H2B 7-19
# [1] = molecular target: T1, HaloTag-ATRX ADD domain (163-292)
# T1 chain: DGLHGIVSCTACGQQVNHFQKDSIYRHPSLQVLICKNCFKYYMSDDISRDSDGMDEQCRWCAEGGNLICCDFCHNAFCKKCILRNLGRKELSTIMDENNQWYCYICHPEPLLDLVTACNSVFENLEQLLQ
# Description: (§1)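 Histone 13-mer peptides were synthesized as cellulose conjugates with a C-terminal 20-atom PEG linker and printed in triplicate on nitrocellulose. The sequence given is the unmodified backbone; PTMs (Kme1/2/3, Kac, Sph/Tph, Rme/Rme2a/Rme2s, Rcit) are listed in the label and the 'peptide modifications' condition. Slides were probed at 4 °C for 1 h with biotin-labelled (HQ)5-HaloTag reader fusions (ATRX-ADD, ING2-PHD) then streptavidin-Alexa647, or with rabbit histone antibodies then anti-rabbit Alexa647. The mean 635 nm signal of the triplicate spots was scaled 0-1 between the lowest and highest values on each array.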
# [2] = molecular target: HaloTag-ING2 PHD (mouse Ing2 200-280)
# Description: as §1
# [3] = molecular target: anti-H3K4me3 antibody ab8580
# Description: as §1
# [4] = molecular target: anti-H3K9me3 antibody ab8898
# Description: as §1
# [5] = peptide modifications: H2BK11ac H2BK16ac, binder concentration: 1:2,000 dilution
# [6] = peptide modifications: H2BK11ac H2BK16ac, binder concentration: 1:10,000 dilution
# [7] = peptide modifications: H2BK15ac H2BK16ac, binder concentration: 1:2,000 dilution
# [8] = peptide modifications: H2BK15ac H2BK16ac, binder concentration: 1:10,000 dilution
# [9] = peptide modifications: H2BK11ac H2BS14ph H2BK15ac H2BK16ac, binder concentration: 1:2,000 dilution
# [10] = peptide modifications: H2BK11ac H2BS14ph H2BK15ac H2BK16ac, binder concentration: 1:10,000 dilution
# [11] = peptide modifications: H2BK12ac H2BK16ac, binder concentration: 1:2,000 dilution
# [12] = peptide modifications: H2BK12ac H2BK16ac, binder concentration: 1:10,000 dilution
# [13] = peptide modifications: H2BS14ph, binder concentration: 1:2,000 dilution
# [14] = peptide modifications: H2BS14ph, binder concentration: 1:10,000 dilution
# [15] = peptide modifications: H2BK12ac, binder concentration: 1:2,000 dilution
# [16] = peptide modifications: H2BK12ac, binder concentration: 1:10,000 dilution
# [17] = peptide modifications: H2BK15ac, binder concentration: 1:2,000 dilution
# [18] = peptide modifications: H2BK15ac, binder concentration: 1:10,000 dilution
# [19] = peptide modifications: H2BK16ac, binder concentration: 1:2,000 dilution
# [20] = peptide modifications: H2BK16ac, binder concentration: 1:10,000 dilution
# [21] = peptide modifications: H2BK12ac H2BS14ph H2BK15ac, binder concentration: 1:2,000 dilution
# [22] = peptide modifications: H2BK12ac H2BS14ph H2BK15ac, binder concentration: 1:10,000 dilution
# [23] = peptide modifications: H2BK12ac H2BS14ph H2BK16ac, binder concentration: 1:2,000 dilution
# [24] = peptide modifications: H2BK12ac H2BS14ph H2BK16ac, binder concentration: 1:10,000 dilution
binder,measurement,setting,value
APAPKKGSKKAVT [H2B 7-19 A P A P Kac K G S K Kac A V T],peptide microarray binding signal,"[1]; peptide modifications: H2BK11ac H2BK16ac, binder concentration: 50 nM",0.00401 ± 5.5e-05
same,peptide microarray binding signal,"[1]; peptide modifications: H2BK11ac H2BK16ac, binder concentration: 500 nM",0.0108 ± 0.00051
same,peptide microarray binding signal,"[2]; peptide modifications: H2BK11ac H2BK16ac, binder concentration: 10 nM",0.00788 ± 0.0021
same,peptide microarray binding signal,"[2]; peptide modifications: H2BK11ac H2BK16ac, binder concentration: 100 nM",0.00751 ± 0.00032
same,peptide microarray binding signal,[3]; [5],0.00815 ± 0.00023
same,peptide microarray binding signal,[3]; [6],0.00108 ± 1.9e-05
same,peptide microarray binding signal,[4]; [5],0.00178 ± 9e-05
same,peptide microarray binding signal,[4]; [6],0.00133 ± 4.6e-05
APAPKKGSKKAVT [H2B 7-19 A P A P K K G S Kac Kac A V T],peptide microarray binding signal,"[1]; peptide modifications: H2BK15ac H2BK16ac, binder concentration: 50 nM",0.00539 ± 7.7e-05
same,peptide microarray binding signal,"[1]; peptide modifications: H2BK15ac H2BK16ac, binder concentration: 500 nM",0.00995 ± 0.00033
same,peptide microarray binding signal,"[2]; peptide modifications: H2BK15ac H2BK16ac, binder concentration: 10 nM",0.0115 ± 0.00069
same,peptide microarray binding signal,"[2]; peptide modifications: H2BK15ac H2BK16ac, binder concentration: 100 nM",0.0164 ± 0.004
same,peptide microarray binding signal,[3]; [7],0.00217 ± 0.0011
same,peptide microarray binding signal,[3]; [8],0.00131 ± 5.7e-05
same,peptide microarray binding signal,[4]; [7],0.00133 ± 5.4e-05
same,peptide microarray binding signal,[4]; [8],0.00185 ± 6.1e-05
APAPKKGSKKAVT [H2B 7-19 A P A P Kac K G Sph Kac Kac A V T],peptide microarray binding signal,"[1]; peptide modifications: H2BK11ac H2BS14ph H2BK15ac H2BK16ac, binder concentration: 50 nM",0.00323 ± 0.00013
same,peptide microarray binding signal,"[1]; peptide modifications: H2BK11ac H2BS14ph H2BK15ac H2BK16ac, binder concentration: 500 nM",0.00167 ± 0.00033
same,peptide microarray binding signal,"[2]; peptide modifications: H2BK11ac H2BS14ph H2BK15ac H2BK16ac, binder concentration: 10 nM",0.00388 ± 8.9e-05
same,peptide microarray binding signal,"[2]; peptide modifications: H2BK11ac H2BS14ph H2BK15ac H2BK16ac, binder concentration: 100 nM",0.00269 ± 0.00017
same,peptide microarray binding signal,[3]; [9],0.000245 ± 1e-05
same,peptide microarray binding signal,[3]; [10],0.0012 ± 4.3e-05
same,peptide microarray binding signal,[4]; [9],0.000529 ± 1.3e-05
same,peptide microarray binding signal,[4]; [10],0.000865 ± 1.8e-05
APAPKKGSKKAVT [H2B 7-19 A P A P K Kac G S K Kac A V T],peptide microarray binding signal,"[1]; peptide modifications: H2BK12ac H2BK16ac, binder concentration: 50 nM",0.0107 ± 0.00094
same,peptide microarray binding signal,"[1]; peptide modifications: H2BK12ac H2BK16ac, binder concentration: 500 nM",0.00552 ± 0.0027
same,peptide microarray binding signal,"[2]; peptide modifications: H2BK12ac H2BK16ac, binder concentration: 10 nM",0.00734 ± 0.00071
same,peptide microarray binding signal,"[2]; peptide modifications: H2BK12ac H2BK16ac, binder concentration: 100 nM",0.0104 ± 0.0012
same,peptide microarray binding signal,[3]; [11],0.000302 ± 2.2e-05
same,peptide microarray binding signal,[3]; [12],0.0016 ± 0.00014
same,peptide microarray binding signal,[4]; [11],0.00136 ± 0.00029
same,peptide microarray binding signal,[4]; [12],0.00127 ± 8.9e-05
APAPKKGSKKAVT [H2B 7-19 A P A P K K G Sph K K A V T],peptide microarray binding signal,"[1]; peptide modifications: H2BS14ph, binder concentration: 50 nM",0.00226 ± 0.00011
same,peptide microarray binding signal,"[1]; peptide modifications: H2BS14ph, binder concentration: 500 nM",0.00381 ± 2.8e-05
same,peptide microarray binding signal,"[2]; peptide modifications: H2BS14ph, binder concentration: 10 nM",0.00263 ± 3.9e-05
same,peptide microarray binding signal,"[2]; peptide modifications: H2BS14ph, binder concentration: 100 nM",0.00163 ± 1.7e-05
same,peptide microarray binding signal,[3]; [13],0.000302 ± 3.1e-06
same,peptide microarray binding signal,[3]; [14],0.000799 ± 1.7e-05
same,peptide microarray binding signal,[4]; [13],0.000438 ± 3.5e-05
same,peptide microarray binding signal,[4]; [14],0.00075 ± 4e-05
APAPKKGSKKAVT [H2B 7-19 A P A P K Kac G S K K A V T],peptide microarray binding signal,"[1]; peptide modifications: H2BK12ac, binder concentration: 50 nM",0.00335 ± 0.0001
same,peptide microarray binding signal,"[1]; peptide modifications: H2BK12ac, binder concentration: 500 nM",0.0041 ± 0.00068
same,peptide microarray binding signal,"[2]; peptide modifications: H2BK12ac, binder concentration: 10 nM",0.00471 ± 0.00015
same,peptide microarray binding signal,"[2]; peptide modifications: H2BK12ac, binder concentration: 100 nM",0.00737 ± 0.00077
same,peptide microarray binding signal,[3]; [15],0.000208 ± 4.5e-06
same,peptide microarray binding signal,[3]; [16],0.000799 ± 1.7e-05
same,peptide microarray binding signal,[4]; [15],0.00116 ± 0.00021
same,peptide microarray binding signal,[4]; [16],0.00213 ± 0.00019
APAPKKGSKKAVT [H2B 7-19 A P A P K K G S Kac K A V T],peptide microarray binding signal,"[1]; peptide modifications: H2BK15ac, binder concentration: 50 nM",0.00238 ± 6.4e-05
same,peptide microarray binding signal,"[1]; peptide modifications: H2BK15ac, binder concentration: 500 nM",0.00448 ± 0.00011
same,peptide microarray binding signal,"[2]; peptide modifications: H2BK15ac, binder concentration: 10 nM",0.00561 ± 0.00014
same,peptide microarray binding signal,"[2]; peptide modifications: H2BK15ac, binder concentration: 100 nM",0.0039 ± 0.00027
same,peptide microarray binding signal,[3]; [17],0.00308 ± 0.00021
same,peptide microarray binding signal,[3]; [18],0.000742
same,peptide microarray binding signal,[4]; [17],0.0006645 ± 5.9e-06
same,peptide microarray binding signal,[4]; [18],0.000807
APAPKKGSKKAVT [H2B 7-19 A P A P K K G S K Kac A V T],peptide microarray binding signal,"[1]; peptide modifications: H2BK16ac, binder concentration: 50 nM",0.00392 ± 4.6e-05
same,peptide microarray binding signal,"[1]; peptide modifications: H2BK16ac, binder concentration: 500 nM",0.0109 ± 0.00096
same,peptide microarray binding signal,"[2]; peptide modifications: H2BK16ac, binder concentration: 10 nM",0.0037 ± 0.00013
same,peptide microarray binding signal,"[2]; peptide modifications: H2BK16ac, binder concentration: 100 nM",0.00617 ± 0.00026
same,peptide microarray binding signal,[3]; [19],0.00417 ± 0.00052
same,peptide microarray binding signal,[3]; [20],0.00097 ± 9.9e-06
same,peptide microarray binding signal,[4]; [19],0.000966 ± 4.4e-05
same,peptide microarray binding signal,[4]; [20],0.00144 ± 7.5e-05
APAPKKGSKKAVT [H2B 7-19 A P A P K Kac G Sph Kac K A V T],peptide microarray binding signal,"[1]; peptide modifications: H2BK12ac H2BS14ph H2BK15ac, binder concentration: 50 nM",0.00266 ± 0.00014
same,peptide microarray binding signal,"[1]; peptide modifications: H2BK12ac H2BS14ph H2BK15ac, binder concentration: 500 nM",0.00105 ± 0.00012
same,peptide microarray binding signal,"[2]; peptide modifications: H2BK12ac H2BS14ph H2BK15ac, binder concentration: 10 nM",0.00221 ± 5.8e-05
same,peptide microarray binding signal,"[2]; peptide modifications: H2BK12ac H2BS14ph H2BK15ac, binder concentration: 100 nM",0.00241 ± 8e-05
same,peptide microarray binding signal,[3]; [21],7.55e-05 ± 1.7e-06
same,peptide microarray binding signal,[3]; [22],0.000571 ± 1.1e-05
same,peptide microarray binding signal,[4]; [21],0.000362 ± 1.3e-05
same,peptide microarray binding signal,[4]; [22],0.00075 ± 2.1e-05
APAPKKGSKKAVT [H2B 7-19 A P A P K Kac G Sph K Kac A V T],peptide microarray binding signal,"[1]; peptide modifications: H2BK12ac H2BS14ph H2BK16ac, binder concentration: 50 nM",0.00194 ± 3.1e-05
same,peptide microarray binding signal,"[1]; peptide modifications: H2BK12ac H2BS14ph H2BK16ac, binder concentration: 500 nM",0.00229 ± 3.3e-05
same,peptide microarray binding signal,"[2]; peptide modifications: H2BK12ac H2BS14ph H2BK16ac, binder concentration: 10 nM",0.00358 ± 0.00017
same,peptide microarray binding signal,"[2]; peptide modifications: H2BK12ac H2BS14ph H2BK16ac, binder concentration: 100 nM",0.00198 ± 0.00015
same,peptide microarray binding signal,[3]; [23],0.000831 ± 0.00011
same,peptide microarray binding signal,[3]; [24],0.000628 ± 6.7e-06
same,peptide microarray binding signal,[4]; [23],0.000362 ± 6.3e-06
same,peptide microarray binding signal,[4]; [24],0.00075 ± 1.6e-05
